Measured values from PubChem BioAssay (NCI).
Compounds without any hit were thinned out: in the full panel of roughly 79,000, 15% have a hit. Values without a mark were called inactive. Activity calls are given as the source filed them. No stated cut-off is given here; in the data, active means growth inhibition above about 70%; inactive means the rest.

What was measured:
[1] = NCI Yeast Anticancer Drug Screen. Data for the rad50 strain (AID 155);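 further: 0% = growth of vehicle-only cultures of the same strain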; details: S. cerevisiae rad50 strain growth inhibition; at 50.0 µM; active compounds read high
Summary of the method: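 DNA repair mutant yeast, compound exposure, growth read-out; inhibition is taken relative to vehicle.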

[2] = NCI Yeast Anticancer Drug Screen. Data for the mec2-1 strain (AID 157); details: S. cerevisiae mec2-1 strain, at 50.0 µM, active compounds read high
Summary of the method: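 Mutant yeast (mec2-1) grown with compound; growth inhibition relative to vehicle control reported.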

[3] = NCI Yeast Anticancer Drug Screen. Data for the sgs1 mgt1 strain (AID 161);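 further: 0% = growth of cultures given vehicle only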; details: S. cerevisiae sgs1 mgt1 strain, at 50.0 µM, active compounds read high
Summary of the method: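 Growth of a repair-deficient yeast mutant was monitored after compound treatment and expressed as inhibition relative to vehicle-treated cultures.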

[4] = NCI Yeast Anticancer Drug Screen. Data for the cln2 rad14 strain (AID 165);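 further: 0% = growth equal to vehicle treated cultures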; details: S. cerevisiae cln2 rad14 strain, at 50.0 µM, active compounds read high
Summary of the method: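 Readout is yeast growth inhibition versus vehicle-treated controls, using a strain with cln2 and rad14 alterations exposed to compound.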

[5] = NCI Yeast Anticancer Drug Screen. Data for the bub3 strain (AID 167); details: S. cerevisiae bub3 mutant strain, at 50.0 µM, active compounds read high
Summary of the method: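 In this screen, a yeast mutant lacking normal mitotic checkpoint function is challenged with compound. Relative growth versus vehicle gives the inhibition value.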

[6] = NCI Yeast Anticancer Drug Screen. Data for the mlh1 rad18 strain (AID 175); details: S. cerevisiae mlh1 rad18 strain growth inhibition; at 50.0 µM; active compounds read high
Summary of the method: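 Genetically defined yeast (DNA repair-deficient) exposed to compounds; growth inhibition determined relative to vehicle.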

Compound | growth inhibition [1] [%] | growth inhibition [2] [%] | growth inhibition [3] [%] | growth inhibition [4] | growth inhibition [5] [%] | growth inhibition [6]
CCCC1(c2ccccc2)SCC(=O)NC1=O (stereo not given) | 31.3 | -0.2 | -16.6 | -25.6% | -14.2 | -25.9%
CCC(=O)Nc1cc(C)ccc1Cl | -3.95 | -7.9 | 3.2 | -52.9% | 5.9 | -0.6%
C=C1[C@@H]([C@@]2(C)C=CC(=O)C(C)(C)[C@@H]2CC(=O)OC)CC[C@@]2(C)C(c3ccoc3)OC(=O)[C@H]3O[C@]132 (stereo not given in full) | -3.35 | -1.5 | 16.9 | 15.5% | 16.4 | -34.5%
O=C(O)C(=O)/C=C(\O)c1ccc(Br)cc1 | 32.3 | 11.8 | 3.7 | -12.1% | 36.4 | 30.1%
O=C(Nc1cccc2ccccc12)c1ccc(Cl)c(Cl)c1 | 38.6 | 53.4 | 52.8 | 43.8% | 63.5 | 72.3% (active)
c1ccc(-c2cc(-c3ccccc3)nc(-c3ccncc3)c2)cc1 | -16.1 | -35.3 | 2.9 | 13.8% | 1.55 | -63.7%
O=C(O)C(=O)C(=O)O | -23 | -41.8 | -9.65 | -10.1% | -1.45 | -5.45%
CCCCOC(=O)C1CC2CC1C1OC21 (stereo not given) | -67.6 | -63.3 | -23.7 | -0.3% | -51.9 | -33.5%
CCCCCCCCCCCCOc1ccc(F)cc1C | 6 | -1.15 | 0.45 | 4.6% | 10.7 | 13.4%
CCC(CC)(C[NH-])C[NH-].[Cl][Pt+2][Cl] | 10 | 41.7 | 10 | 16.2% | 18.2 | -7.95%
CCOC(=O)C(C)c1nc2cc(F)c(F)cc2[nH]c1=O (stereo not given) | -5.45 | 26.5 | 9 | 2.6% | 4.1 | -19.4%
Cc1ccc2c(c1)NC(c1ccc(C(=O)O)cc1)c1cccn1-2 (stereo not given) | 29.7 | 8.95 | 0.45 | 7.7% | 19.3 | 23.2%
N#Cc1nnc2cc(-c3ccccc3)nn2c1-c1ccco1 | 27.9 | 11.2 | 16.3 | 35.5% | 28.1 | 31.4%
Brc1c(NC2=NCCN2)ccc2nccnc12 | 6.2 | 5.1 | -24 | -6.45% | -22.1 | -56.9%
CC1(C)C(=NNC(=S)NN)C(C)(C)C1=NNC(=S)NN | 40.5 | 36 | 42.4 | 18.9% | 46.5 | 38.7%
CCOC(=O)C(Nc1cccc2ccccc12)C(=O)OCC | 0.5 | 19.1 | 9.3 | -5.2% | 46.2 | 25.7%
CC(C)(C)C(=O)N/N=C\c1ccc([N+](=O)[O-])s1 | 13.1 | -7.3 | 20.4 | 38.7% | 13.1 | 40.5%
CN1C(C(=O)Nc2nccs2)=C(O)c2ccccc2S1(=O)=O | 2.15 | 7.35 | 19.9 | -11.2% | 7.05 | 21.6%
CCOC(=O)NC1c2ccccc2Oc2ccccc21 | -4.5 | -5.4 | 4.95 | -16.3% | 11 | 2.3%
CC(=O)OCC1OC2OC(C)(C)OC2C1NC(=O)C(F)(F)F (stereo not given) | 16.5 | -2.5 | -8.15 | 10.3% | -5.6 | 9.25%

Compound | growth inhibition [1] [%] | growth inhibition [2] [%] | growth inhibition [3] [%] | growth inhibition [4] | growth inhibition [5] [%] | growth inhibition [6]
ON=C1CCCCC1 | 37.9 | 7.45 | -1.45 | -27.9% | -3.15 | 25.1%
N#Cc1c(-c2ccccc2)c[nH]c1/N=C/N | -17.6 | -16.8 | -9.75 | -10.4% | -10.2 | -6.5%
CCOc1ccc(S(=O)(=O)OCC)cc1 | -15.6 | -14 | -25.2 | 1.35% | -8.45 | -19.6%
COC(=O)N1C(c2ccccc2)(c2ccccc2)CS1(=O)=O | 15.2 | 10.1 | 9.3 | 15.6% | 11.8 | 5.25%
Cc1ccc(/C=c2\cc3oc(=O)c4cccc(c4-3)c2=O)cc1 | -5.3 | 18.1 | 58.6 | 23.6% | 44 | 19.1%
CC(=O)OCC1OC(OC(C)=O)C(Nc2ncnc3nc[nH]c23)C(OC(C)=O)C1OC(C)=O (stereo not given) | 28.1 | 23.9 | 49.9 | 11.6% | 16.5 | 37.8%
O=C(c1ccccc1)C1C(c2ccccc2)N1C(=O)c1ccccc1 (stereo not given) | 9.8 | 16.4 | 6.35 | -1.3% | 35.6 | 12.9%
CC(C)(C)OC(=O)NC(CCC(=O)OCc1ccccc1)C(=O)NCCCO (stereo not given) | -11.8 | -35.3 | 8.4 | -9.35% | -15.7 | 9.8%
CC(=O)NC1C(OCc2ccccc2)OC(CO)C(O)C1OCC(=O)N1CCCC1C(=O)NC(CCC(=O)NCCCCCNc1c2ccccc2nc2cccc([N+](=O)[O-])c12)C(N)=O (stereo not given) | 42.9 | 57.6 | 47.6 | 78.2% (active) | 0.55 | 72.5% (active)
O=c1[nH]nc(S(=O)(=O)N2CCCC2)c(=O)[nH]1 | -10.9 | -9 | -10.7 | -2.85% | -4.15 | -13.2%
COc1cc2c(cc1O)CN1Cc3c(ccc(OC)c3O)C2C1 (stereo not given) | -16 | -14.4 | -1.8 | -1.15% | -11.5 | 0.65%
O=C(Nc1ccc(Cl)cc1)C(=O)C1=C(O)c2ccccc2OC1 | 16.9 | -5.95 | -12.3 | 11.4% | -4.95 | 9.15%
CC(=O)Nc1ccc(S(=O)(=O)/C(=C/c2ccc(-c3ccc(Br)cc3)o2)c2ccc([N+](=O)[O-])o2)cc1 | 30 | -7.45 | -12.2 | 13.7% | 1.1 | -8.05%
CC(=O)n1oc2c(Br)cc(Br)cc2c1=O | -0.75 | 2.85 | 3.7 | -2.55% | -1.05 | 15.1%
CCC(c1ccc(O)cc1)c1cc2c(cc1OCC(=O)OC)OCO2 (stereo not given) | -5.1 | -9.3 | -4.65 | -6.75% | 0.65 | 10.2%
CCOC(=O)CSCCC(=O)OC | -1.3 | 3.1 | -0.8 | -5.5% | -0.05 | 1.35%
COc1ccc(/C=N/NC=O)cc1OC | 7.35 | 6.5 | 1.2 | 1.45% | -12.5 | -2.85%
C=CCOC(=O)Nc1ccc(S(=O)(=O)N2CCCCC2)cc1 | 9 | 6.1 | 2.95 | -17.4% | 17.6 | -5.15%
CC(=O)Nc1ccccc1C | 11.9 | -7.1 | -0.55 | -5.65% | 5.2 | 3.05%
CC1=C2CCOC2=Nc2ccccc2O1 | 15.8 | -6.3 | 11.3 | -1.8% | -14.6 | -6.2%
